ELG1 genotoxic: induces genotoxicity in HEK293T cells with luciferase-tagged ELG1 | HEK293T ELG1-luciferase reporter, luminescence, 16 h | Potency, µM (top dose mostly 46 µM), for the others: at the top dose activity change, positive = activation, actives largely listed as activators | 330,000 compounds, 1.3% hits; also: % of control where 0% means no effect; nearly all actives have a fitted effect of over 60% in size
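Step 1: seed 2,000 HEK293T ELG1-luciferase cells per well. Step 2: add compound or DMSO, incubate 16 hr at 37 °C. Step 3: ONE-Glo, 30 min at room temperature, read luminescence.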
FLuc counter: counter-screen for miR-21 project: firefly luciferase inhibitors or activators. P08659. purified FLuc, Km substrates, luminescence inhibition. Potency, µM (doses to about 57.5 µM), for inactives: at the highest dose activity change, negative = inhibition, hits mostly inhibitors. 360,000 compounds, 6.9% hits;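 also: plate controls were vehicle for no effect and reference inhibitor for full effect; nearly all actives have a fitted effect of over 55% in size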
Target sequence (P08659 whole entry, looked up): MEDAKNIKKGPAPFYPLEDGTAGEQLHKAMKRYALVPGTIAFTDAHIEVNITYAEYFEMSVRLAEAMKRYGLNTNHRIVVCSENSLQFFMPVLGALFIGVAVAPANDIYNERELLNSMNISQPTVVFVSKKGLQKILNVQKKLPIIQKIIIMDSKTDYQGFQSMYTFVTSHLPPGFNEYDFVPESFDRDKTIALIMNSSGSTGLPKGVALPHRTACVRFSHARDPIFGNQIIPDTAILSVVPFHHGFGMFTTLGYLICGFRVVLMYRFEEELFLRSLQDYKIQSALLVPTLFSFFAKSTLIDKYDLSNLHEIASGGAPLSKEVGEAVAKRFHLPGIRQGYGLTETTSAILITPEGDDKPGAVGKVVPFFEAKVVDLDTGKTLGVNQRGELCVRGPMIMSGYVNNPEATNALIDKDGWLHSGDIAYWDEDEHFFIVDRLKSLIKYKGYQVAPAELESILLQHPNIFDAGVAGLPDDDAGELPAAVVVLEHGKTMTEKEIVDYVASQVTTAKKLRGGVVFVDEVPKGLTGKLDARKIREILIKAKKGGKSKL
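Purified P. pyralis luciferase, 10 nM final, with Km-level 10 uM D-luciferin and 10 uM ATP in 50 mM Tris acetate pH 7.5, 10 mM Mg acetate, 0.01% Tween-20, 0.05% BSA; 6-point qHTS titration about 60 µM downward; luminescence read.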
SMN2 splice up: increases expression of the SMN2 splice variant. AID 1458. Potency, µM (titrated, usually from 46.1 µM), without a hit: top-dose activity change, positive = activation, usual class: activators. 210,000 compounds, 2.8% hits. HEK293 SMN2-luciferase splicing reporter, luminescence, 30-36 h; also: % of control where 0% means no effect; nearly all actives have a fitted effect of over 55% in size
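HEK293 cells carry an SMN2 […]–luciferase reporter in which exon 7 inclusion puts luciferase in frame. Cells were plated 10-12 h before compound addition, then incubated 30-36 h at 37C. ONE-Glo luminescence was read; sodium butyrate at 4.5 mM final served as control.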
NPC1 prom act: activators of NPC1 promoter; Huh7 NPC1 promoter luciferase reporter, 24 h; Potency, µM (doses to about 9.22 µM), without a hit: at the top dose activation, hits mostly activators; 320,000 compounds, 2.4% hits; AID 485313; also: % of control where 0% means no effect; nearly all actives have a fitted effect of over 60% in size
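Luminescence read-out of NPC1 promoter-driven luciferase in stably transfected Huh7 cells; compounds delivered in DMSO and left 24 h at 37C, 5% CO2, qHTS titration format.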
Rab9 promoter act: activates the Rab9 promoter | Huh7 Rab9 promoter-luciferase reporter, luminescence, 24 h | Potency, µM (titrated, usually from 9.22 µM), inactives show at the highest dose activation, negative = inhibition, usual class: activators | 320,000 compounds, 2.8% hits; also: % of control where 0% means no effect; nearly all actives have a fitted effect of over 60% in size
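Luminescence read-out: Huh7 cells stably expressing Rab9-luciferase, treated 24 h with compound at 37 °C, then lysed with luciferase reagent for 10 min at ambient before reading.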
* marks the source's active call; other numbers are inactive results; ? = inconclusive; nt = no result shown; [ ] = another dose, or the depositor's remark. The list is not random: actives were taken first. Their share in the collection is about 7.5%. Calls follow the shape of the dose curve; as a rule, active = well fitted curve in the direction sought with a large enough effect; inconclusive = small, poorly fitted or top-dose-only effect, or another doubt; inactive = no such curve, though single readings can be large; an effect the other way counts as inactive or inconclusive. Potency is read from the fitted curve at half-maximal effect.

SMILES	ELG1 genotoxic	FLuc counter	SMN2 splice up	NPC1 prom act	Rab9 promoter act
CC(=O)Oc1ccc(/C(C)=N\N2CCN(Cc3ccc(Cl)cc3)CC2)cc1	-7%	1%	nt	-8%	-2%
CCOC(=O)c1c(C)[nH]c(C(=O)COC(=O)[C@H](C)NC(=O)c2ccccc2Cl)c1C	?	21µM*	19%	12%	29%
CCc1ccc(CNC(=O)CN2C(=O)CSc3c2c(C)nn3-c2ccccc2)cc1	nt	-4%	nt	nt	nt
O=C(Nc1ccc2c(c1)OCO2)c1ccc(Cl)cc1Cl	6%	-2%	nt	0%	-3%
Cc1ccc(C2=CC(c3ccc(N(C)C)cc3)n3nnnc3N2)cc1 (configuration not stated)	1%	-3%	-14%	-4%	10%
O=C(Cc1c(F)cccc1Cl)Nc1nc2ccccc2s1	9%	27µM*	-6%	20%	?
Cc1cc(C)cc(NC(=O)CCc2nc3sc4c(c3c(=O)[nH]2)CCCC4)c1	0.73µM*	5%	nt	-10%	-26%
N/C(=N\OC(=O)c1ccc2ccccc2c1)c1ccncc1	4.6µM*	1.9µM*	nt	1.3µM*	1.4µM*
CC(=O)Oc1cccc(C(=O)Nc2ccc(NC(=O)c3cccs3)cc2)c1	?	-1%	nt	4.5µM*	?
O=C(N/N=C/c1ccc(OC(=O)c2cccs2)cc1)c1ccc(F)cc1	11%	0%	27%	16%	2%
CCOc1cc(-c2nc3ccccc3s2)ccc1O	?	15µM*	nt	?	15%
CC(C)(C)c1ccc(/C=C/C(=O)c2ccc(NC3=NCCCS3)cc2)cc1	-11%	15µM*	-107%	1%	-3%
COc1cccc(C(=O)N/N=c2/oc3ccccc3cc2C(N)=O)c1	-6%	0%	nt	-5%	1%
O=C(Nc1cccc(NC(=O)C2C3CC4OC(=O)C2C4C3)c1)c1ccccc1 (configuration not stated)	-4%	?	nt	0%	-16%
CSc1ccc(CN2CCN(C(=O)CC(C)C)CC2)cc1	-4%	1%	nt	2%	1%
O=C(Nc1ccccc1)C1COc2ccccc2O1 (configuration not stated)	16%	-15%	nt	25%	10%
CC(C)=CC(=O)Nc1ccc2c(c1)OCO2	nt	11µM*	11µM*	nt	nt
Cc1ccc(C(=O)COC(=O)c2cc(Cl)nc3ccccc23)cc1	2%	11µM*	1%	-1%	1%
CCc1ccc(OCC(=O)N(Cc2cccs2)c2ccc(Cl)cc2)cc1	nt	-2%	nt	nt	nt
CCc1ccccc1NC(=O)Nc1ccc(F)cc1	1%	?	nt	0%	15%
O=C(Cc1cccs1)N=Nc1c(O)[nH]c2ccccc12	10%	?	nt	10%	25%
CC(=O)c1sc(NC(=O)c2ccc(F)cc2)nc1-c1ccccc1	?	?	?	?	26%
c1ccc(Sc2ncnc3ccccc23)cc1	-13%	19µM*	nt	0%	-1%
CCOC(=O)c1c(N)sc(-c2ccccc2)c1C	?	17µM*	14%	-2%	2%
Cc1ccc2c(Cl)c(C)c(N3CCCC3)nc2n1	1%	17µM*	-10%	-2%	2%
SMILES	ELG1 genotoxic	FLuc counter	SMN2 splice up	NPC1 prom act	Rab9 promoter act
COC1=CC(=O)[C@@]2([C@@H]1O)[C@@H](Cl)C[C@]13C(OC)=C(OC)C(=O)C[C@]21CCN3C	2%	nt	nt	nt	nt
CC(C)=CCN1CCN(Cc2cnc(C)s2)CC1CCO (configuration not stated)	?	6.7µM*	nt	1.6µM*	0.79µM*
O=C(NCCc1cccs1)c1ccc(Cn2c(SCc3cccc(F)c3)nc3cccnc32)cc1	nt	-1%	3%	nt	nt
CNc1oc(-c2cccs2)nc1C#N	6%	-12%	-8%	2%	-6%
O=C(/C=C/c1cccnc1)c1ccccc1O	8%	17µM*	nt	-4%	-1%
CC(=O)Nc1ccc(NC(=O)c2ccc(CSc3ccccc3)o2)cc1	-5%	-5%	-48%	-2%	-3%
CCOc1ccc(-c2noc(CCC(=O)O)n2)cc1	6%	12µM*	11%	-4%	-13%
CCOCc1nnc(NC(=O)c2cccc(OC)c2)s1	13%	?	?	15%	13%
O=C(Nc1ccccc1)C(=O)Nc1cccnc1	?	3µM*	nt	0.5µM*	0.4µM*
Cc1ccc(NC(=O)CN(c2ccc(Cl)cc2)S(=O)(=O)c2cc([N+](=O)[O-])ccc2Cl)c(C)c1	-11%	5%	-16%	-6%	-3%
COc1cc(C=C2C(=O)c3ccccc3C2=O)ccc1O	2%	3µM*	nt	1%	-7%
O=C(CSc1nnc(NC(=O)c2c(F)cccc2F)s1)NC1CCCC1	8%	1%	nt	0%	10%
C#CCn1cc(/C=N/NC(=O)c2cc3ccccc3o2)c2ccccc21	0%	12µM*	7%	9%	-2%
COc1cc(/C=N/Nc2nncc3ccccc23)cc(OC)c1OC	?	8.5µM*	nt	1.6µM*	?
Fc1ccc(CSc2nnc(-c3cccs3)o2)cc1	?	?	?	-2%	?
O=C(COC(=O)C1CCCCC1)Nc1ccc(N2CCCCC2)cc1	6%	21µM*	-6%	16%	14%
CC(=O)N=C1SC2CS(=O)(=O)CC2N1Cc1ccc(C)cc1 (configuration not stated)	-2%	-1%	nt	1%	-3%
COc1ccccc1C(=O)Nc1cc(-c2ccc(C)cc2)no1	?	6µM*	?	?	?
Cn1cc(Br)c(C(=O)N/N=C/c2cc3c(cc2Cl)OCO3)n1	?	6µM*	nt	2.8µM*	?
c1ccc(CNc2ncnc3c2cnn3Cc2ccccc2)cc1	1%	6%	11µM*	-23%	-7%
COc1ccc(C(=O)NNC2=Nc3cccc4cccc2c34)cc1	3%	-7%	-7%	10%	17%
Cc1ccc2onc(CNC(=O)Nc3cc(F)ccc3F)c2c1	nt	-4%	nt	nt	nt
Cn1c(CNc2ccc(Br)cc2)nc2ccccc21	?	2.7µM*	nt	1.6µM*	2.8µM*
CCc1ccc(NC(=O)c2ccc3c(c2)nnn3CC)cc1	nt	-19%	nt	nt	nt
Nc1cnn(C2OC(CO)C(O)C2O)c(=O)n1 (configuration not stated)	-10%	3%	?	0%	3%
O=C(COC(=O)CNC(=O)c1ccco1)Nc1ncc(Cl)cc1Cl	-3%	-3%	nt	0%	-1%
COc1ccc(OCCSc2ncccn2)cc1	3.7µM*	7.6µM*	14µM*	2.2µM*	1.6µM*
CCCOc1ccc(OCCSc2ncccn2)cc1	10µM*	6.7µM*	16µM*	3.2µM*	4µM*
N#C/C(=C(/O)c1ccc(F)cc1)c1nc2ccccc2s1	-2%	9.5µM*	-35%	2.5µM*	2.5µM*
Nc1c(C(=O)N2CCCC2)sc2nc(-c3ccccc3)ccc12	?	4.8µM*	nt	2µM*	1.6µM*

Bioassay records from PubChem.
